# Screening results (PubChem)
# This is a sample that favours compounds with a hit; in the whole collection about 3.1% have one here.
# HSF-1 act: increases HSF-1 driven luciferase reporter signal; NIH3T3-HGL HSF-1 luciferase reporter, MG132, 8 h; 100% = twice DMSO control signal; activation, % at 9 µM; hit rate 1.7% among 300,000;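 active = mean replicate activation of at least 50% with a set share of replicates each reaching 50%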;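 note: 0% = median of the neutral control wells and 100% = twice that signal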
# HIF activator: HIF pathway transcriptional activation; U2OS HRE-luciferase reporter, luminescence; normalized: DMSO 0%, desferrioxamine 100%; activation, % at 7.5 µM (by protocol); hit rate 0.32% among 300,000;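 active = mean activation of at least 10% of the iron chelator positive control signal, with at least half of replicates also reaching 10%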
# HSP90 inh: HSP90 refolding inhibition in rabbit reticulocyte lysate | hit rate 0.91% among 290,000 | inhibition, % at 5.6 µM | luciferase refolding luminescence, 3 h;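 active = inhibition above the screen-wide mean plus 3 SD, computed separately per campaign, cut at about 16% in these data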;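 note: 0% = DMSO wells and 100% = 60 µM geldanamycin wells; inhibitors lower the luminescence because luciferase stays unfolded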
# HSF1 inh: HSF1 inhibition; NIH3T3-HGL HSE-luciferase, MG132-induced, luminescence 8 h; active compounds read low; activity change, negative = inhibition, % at 7.5 µM (by protocol); hit rate 0.77% among 300,000; AID 2098;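 active = more than half of replicate wells show activity change below -50%, luminescence cut by over half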;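 note: luciferase reports HSF-1 transcriptional activity via heat shock element; 0% = median of DMSO wells and -100% = zero luminescence signal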
# ARNT TACC3 PPI: ARNT/TACC3 interaction disruption. Q9Y6A5. AlphaScreen His-ARNT PAS-B/GST-TACC3 binding, luminescence; TACC3 fragment carries E629A point mutation. AID 623870. inhibition, % at 9.99 µM. hit rate 0.66% among 390,000;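 active = mean inhibition of replicates at least 50% and at least half of replicates each reaching 50%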;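 note: 0% = complete ARNT plus TACC3 wells and 100% = ARNT alone without TACC3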
# Active calls of the source: *; ? = inconclusive; nt = no result given.
SMILES,HSF-1 act,HIF activator,HSP90 inh,HSF1 inh,ARNT TACC3 PPI
O=C(C[C@@H]1C=C[C@H](NC(=O)Nc2ccc3c(c2)OCO3)[C@H](CO)O1)NCc1ccc2c(c1)OCO2,nt,nt,nt,nt,10
CCNc1ccccc(C(=O)/C=C/c2ccc3c(c2)OCO3)c1=O,72*,0,0,35,16
Oc1ccc2ccccc2c1CN1CCN(c2ccccc2)CC1,375*,1,5,294,-3
C[C@@H]1CCCCO[C@@H](CN(C)S(=O)(=O)c2cccs2)[C@@H](C)CN([C@@H](C)CO)C(=O)c2cc(NC(=O)NC3CCCCC3)ccc2O1,nt,nt,nt,nt,11
O=C(O)CCc1ccc(-c2ccc(Br)cc2)n1Cc1ccco1,116*,0,0,68,1
CCCc1nc(SCC(=O)Nc2cc(Cl)ccc2OC)c2c(=O)n(C)c(=O)n(C)c2n1,-70,0,2,-63*,nt
CO[C@H]1CN(C)C(=O)c2cc(NC(C)=O)ccc2OC[C@@H](C)N(CC2CCCCC2)C[C@H]1C,nt,nt,nt,nt,-8
CN(C)c1ccc(N/C=C/C(=O)C(C)(C)C)cc1,-5,7,6,14,27*
C/C(CC(=O)Nc1cccc(Cl)c1Cl)=N\NC(=O)c1ccccc1N,55*,2,2,25,-3
COc1cccc(-c2nc3sc4c(c3c(=O)[nH]2)CCCCC4)c1,53*,1,-6,26,0
Cc1nn(-c2cccc(C(F)(F)F)c2)c(Cl)c1/C=N/Nc1cccc(C(=O)O)c1,-78,1,11,-73*,-2
Cc1cccc(N2C(=O)C3CCCN3C2=S)c1 (configuration not stated),0,-10,-4,3,-9
O=C(/C=C/c1ccc(Cl)cc1)NCc1cccs1,-5,0,-1,-13,-1
C[C@@H]1CN([C@@H](C)CO)S(=O)(=O)c2ccc(C3=CCCCC3)cc2O[C@H]1CN(C)Cc1cccnc1,nt,nt,nt,nt,-1
CCCC(=O)Nc1ccc2c(c1)C(=O)N(C)C[C@H](OC)[C@H](C)CN(C(C)=O)[C@@H](C)CO2,nt,nt,nt,nt,-4
O=C(NCCC1=CCCCC1)c1ccc(Cl)cc1,59*,0,8,37,nt
CCCCCCn1nc(C(=O)Nc2nc3c(s2)CCCC3)c2ccccc2c1=O,-1,10*,2,-4,-2
CCOc1ccc(OCc2ccc(C(=O)NN)o2)cc1,24,1,16*,8,-3
N/C(=N\OC(=O)c1ccc(Cl)cc1Cl)c1ccc(Cl)cc1,-73,2,9,-72*,14
CC(NC(=O)c1cc2c(s1)CS(=O)(=O)C2)c1ccccc1 (configuration not stated),-11,125*,-1,-6,2
Nn1cnnc1N/N=C/c1cccc(Cl)c1Cl,?,0,-2,29,-6
CCOC(=O)c1ccc(Oc2nc(NC)nc(Nc3ccccc3)n2)cc1,-68,1,4,-57*,2
O=C(C[C@@H]1C[C@@H]2c3cc(NC(=O)Nc4ccccc4)ccc3O[C@@H]2[C@H](CO)O1)NCc1ccccn1,nt,nt,nt,nt,-3
C[C@@H]1CN([C@@H](C)CO)S(=O)(=O)c2ccc(-c3ccncc3)cc2O[C@@H]1CN(C)C(=O)Nc1ccc(C(F)(F)F)cc1,nt,nt,nt,nt,-6
O=C1/C(=C/c2ccco2)SC(=S)N1CCC(=O)N1CCCCC1CCO (configuration not stated),55*,1,-3,33,4
SMILES,HSF-1 act,HIF activator,HSP90 inh,HSF1 inh,ARNT TACC3 PPI
Cc1ccc(S(=O)(=O)Nc2ccc3c(c2)C(=O)N([C@H](C)CO)C[C@H](C)[C@H](CN(C)C(=O)Nc2c(C)noc2C)O3)cc1,nt,nt,nt,nt,-1
O=C(Nc1ccc2ccccc2n1)c1ccccc1,37,2,11,26,-8
CC(=O)Nc1ccc(S(=O)(=O)Nc2ccccn2)cc1,-12,0,0,-5,11
CO[C@@H]1CN(C)C(=O)c2ccc(NC(=O)Nc3ccc(Cl)cc3)cc2OC[C@H](C)N(C)C[C@H]1C,nt,nt,nt,nt,0
CCOC(=O)C1=NN(C(=O)c2ccccc2)C(O)(c2ccc(C)cc2)C1 (configuration not stated),318*,0,2,227,nt
COc1cccc(N2C(=O)N(c3ccccc3)C3CS(=O)(=O)CC32)c1 (configuration not stated),-88,-1,-2,-84*,-10
O=C(c1cccnc1)N1C[C@@H]2[C@H](c3ccccc31)[C@H](CO)N2C(=O)C1CCOCC1,nt,nt,nt,nt,2
O=S(=O)(c1ccc(Cl)c(Cl)c1)c1snnc1-c1ccccc1,431*,0,3,296,2
